# Reference: PubChem BioAssay
# Inconclusive results are not listed. Calls of active or inactive are those of the source. Unless noted, cut-off not given; nearly all actives show AC50 up to about 26 µM.
# Legend:
# [1] = growth inhibition of DIPG glioma cells, dose response, cell-based, SU-DIPG-XVII, MIPE5.0, CellTiter-Glo, qHTS (AID 1347060); details: SU-DIPG-XVII viability, CellTiter-Glo ATP luminescence;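 on AC50: cells exposed to compound for 48 hours before viability readout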
# [2] = viability loss in pontine glioma line – cell-based, SU-DIPG-XXV, MIPE5.0, CellTiter-Glo, qHTS, dose response (AID 1347065); details: CellTiter-Glo ATP luminescence;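 further: cells exposed to compound for 48 hours before ATP readout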
# [3] = growth inhibition of DIPG glioma cells, dose response, cell-based, SU-DIPG-XIII, MIPE5.0, CellTiter-Glo, qHTS (AID 1347064; cut-off not given, nearly all actives have AC50 up to about 23 µM;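 on AC50: cells exposed to compound for 48 hours before the viability read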); details: SU-DIPG-XIII viability, CellTiter-Glo ATP luminescence
# [4] = SU-DIPG-XXV glioma cell viability, MIPE5.0 library, qHTS (AID 1347068; cut-off not given, nearly all actives have IC50 up to about 30 µM;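 on IC50: cells exposed to compound for 48 hours before viability readout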)
# [5] = sensitizers of A549 cells to miR-34 induction, primary screen, imaging, A549 dox-inducible miR-34, nuclei and caspase counts (AID 1347080;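 active means compounds whose cell count with miR-34 switched on is under 0.7 times the count with it off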); details: A549 miR-34 inducible, Hoechst nuclei count, 48 h
# [6] = survival rescue of mitochondrial mutant cells in low glucose, primary screen, MELAS cybrids, Rieske KO mouse fibroblasts, CellTiter-Glo (AID 1508586;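 active means mean z-score across replicates of 1.96 or higher in either the MELAS or the Rieske mutant cell line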;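 further: z relative to plate mean and SD of compound and empty wells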)
# [7] = JHH-DIPG-1 glioma cell viability, MIPE5.0 library, CellTiter-Glo luminescence, qHTS (AID 1347067); details: JHH-DIPG-1 glioma viability, CellTiter-Glo ATP luminescence;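 further: cells exposed to compound for 48 hours before readout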
# [8] = LFS_MB_P medulloblastoma growth inhibition, cell-based, chromothripsis tumors, cisplatin or BGB combos (AID 1671449; in the data active means inhibition above about 80%;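 further: cells exposed for 96 hours; 0% = vehicle DMSO and 100% = killing by high DMSO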); details: LFS_MB_P medulloblastoma cells
# [9] = HDN33 neuroblastoma growth inhibition, cell-based, chromothripsis tumors, cisplatin or BGB combos (AID 1671450; in the data active means inhibition above about 80%;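 further: cells exposed to compound for four days; 0% = vehicle DMSO and 100% = cell killing by high DMSO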); details: HDN33 neuroblastoma cells, stronger effect = higher value
# [10] = ICB984 medulloblastoma cell growth inhibition, synergistic combos for chromothripsis tumors, cisplatin or BGB combos (AID 1671451; call rule not given here;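 further: cells exposed for 96 hours before readout; 0% = vehicle DMSO and 100% = killing by high DMSO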); details: ICB984 medulloblastoma cells, drug combinations, stronger effect = higher value
# [11] = LFS_MB_1R medulloblastoma cell growth inhibition, synergistic combos for chromothripsis tumors, cisplatin or BGB combos (AID 1671452; in the data active means inhibition above about 80%;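 further: cells exposed for 96 hours before readout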); details: LFS_MB_1R medulloblastoma cells, stronger effect = higher value
# [12] = HTB85 osteosarcoma cell growth inhibition, synergistic combos for chromothripsis tumors, BGB or cisplatin IC20 combos (AID 1671453; in the data active means inhibition above about 80%;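 further: cells exposed for 96 hours before readout; 0% = vehicle DMSO and 100% = high DMSO killing control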); details: HTB85 osteosarcoma cells, drug combinations, stronger effect = higher value
# [13] = CRL2098 osteosarcoma cell growth inhibition, synergistic combos for chromothripsis tumors, BGB or cisplatin IC20 combos (AID 1671454; in the data active means inhibition above about 80%;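 further: cells exposed for 96 h before readout; 0% = vehicle DMSO and 100% = killing by high DMSO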); details: CRL2098 osteosarcoma cells, drug combinations, stronger effect = higher value
# [14] = HD-MB03 medulloblastoma cell growth inhibition, synergistic combos for chromothripsis tumors, BGB or cisplatin IC20 combos (AID 1671455; in the data active means inhibition above about 83%;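 further: 0% = vehicle DMSO and 100% = high DMSO as cytotoxic control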); details: HD-MB03 medulloblastoma cells, stronger effect = higher value
# [15] = UWB1.289 ovarian carcinoma cell growth inhibition, synergistic combos for chromothripsis tumors, BGB or cisplatin combos (AID 1671456; in the data active means inhibition above about 80%;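 further: cells exposed to compound for four days; 0% = vehicle DMSO and 100% = killing by high DMSO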); details: UWB1.289 ovarian carcinoma cells, stronger effect = higher value
# [16] = LFS_MB_2R medulloblastoma cell growth inhibition, synergistic combos for chromothripsis tumors, cisplatin combos (AID 1671457; in the data active means inhibition above about 80%;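 further: cells exposed to compound for four days before readout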); details: LFS_MB_2R medulloblastoma cells, stronger effect = higher value
# [17] = MDA-MB-436 breast carcinoma cell growth inhibition, synergistic combos for chromothripsis tumors, BGB or cisplatin combos (AID 1671458; call rule not given here;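 further: cells exposed for 96 hours; 0% = vehicle DMSO and 100% = killing by high DMSO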); details: MDA-MB-436 breast carcinoma growth inhibition, drug combinations, stronger effect = higher value
# [18] = UWB1.289_BRCA1 ovarian cancer growth, cell-based, BGB or cisplatin combinations (AID 1671459; in the data active means inhibition above about 80%); details: UWB1.289 BRCA1 ovarian carcinoma, drug combinations, stronger effect = higher value
# [19] = human astrocyte viability loss, single and combined drugs, cytotoxicity control for chromothriptic childhood tumor combination screen, cell-based, BGB or cisplatin IC20 combos (AID 1671460; in the data active means inhibition above about 80%;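 further: cells exposed to compounds for 96 hours before viability readout; 0% = vehicle and 100% = killing control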); details: Human astrocytes, drug combinations, stronger effect = higher value
# [20] = growth inhibition of BT084 medulloblastoma cells, cell-based, ICGC_MB145, cisplatin and BGB IC40 combos (AID 1671461; in the data active means inhibition above about 80%;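 further: cells exposed to drugs for 96 hours; 0% = vehicle DMSO and 100% = high DMSO full killing control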); details: drug combinations, stronger effect = higher value
# [21] = growth inhibition of RCMB18 medulloblastoma cells, cell-based, cisplatin and BGB IC40 combos (AID 1671462; in the data active means inhibition above about 80%;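 further: cells exposed to compound for four days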); details: stronger effect = higher value
# [22] = growth inhibition of CRL1545 osteosarcoma cells, cell-based, cisplatin and BGB IC20 combos (AID 1671464; in the data active means inhibition above about 80%;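 further: cells exposed to compound for 96 hours before readout; 0% = vehicle DMSO and 100% = high DMSO killing control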); details: stronger effect = higher value
# [23] = stronger effect = lower value, cell number ratio, induced over uninduced
# [24] = measured here: relative caspase fold change +Dox/-Dox
# [25] = measured here: total cells with miR-34 induction, stronger effect = lower value
# [26] = measured here: total cells without miR-34 induction
# [27] = MELAS cybrid survival, CellTiter-Glo 48 h, stronger effect = higher value
# [28] = Rieske KO mouse fibroblast survival, CellTiter-Glo 72 h
# [29] = measured here: combination with BGB IC40, at 0.05 µM
# [30] = measured here: with BGB IC20 combination, at 0.5 µM
# [31] = measured here: with cisplatin IC20 combination, at 0.5 µM
# [32] = measured here: combination with cisplatin, at 0.5 µM
# [33] = measured here: combination with cisplatin, at 5 µM
smiles,measurement,setting,value
CC1=C2[N-][C@H]([C@H](CC(N)=O)[C@@]2(C)CCC(=O)NC[C@@H](C)OP(=O)([O-])O[C@H]2[C@@H](O)[C@@H](n3cnc4cc(C)c(C)cc43)O[C@@H]2CO)[C@]2(C)N=C(C(C)=C3N=C(C=C4N=C1[C@@H](CCC(N)=O)C4(C)C)[C@@H](CCC(N)=O)[C@]3(C)CC(N)=O)[C@@H](CCC(N)=O)[C@]2(C)CC(N)=O.O.[Co+2],outcome,[1],inactive
same,outcome,[2],inactive
Cc1ccc(C2=Nc3ccc(Cl)cc3OC2)cc1,outcome,[1],inactive
same,outcome,[3],inactive
same,outcome,[4],inactive
Cn1cnc(-c2cc3nccc(Oc4ccc(NC(=S)NC(=O)Cc5ccccc5)cc4F)c3s2)c1,AC50,[1],16.6 µM (active)
same,AC50,[3],18.6 µM (active)
same,IC50,[4],4.17 µM (active)
same,fold change,[5]; [23],0.83 (inactive)
same,fold change,[5]; [24],1.19
same,cell count,[5]; [25],3930
same,cell count,[5]; [26],4730
same,z-score,[6]; [27],-0.555 (inactive)
same,z-score,[6]; [28],-0.0569
COc1ncc(Nc2ncc(C(C)N3CCN(S(C)(=O)=O)CC3)cc2-c2nc(C)nc(N)n2)cc1F (centres undefined),AC50,[1],0.934 µM (active)
same,AC50,[2],0.235 µM (active)
CN1C(=O)c2sccc2N(C)c2nc(Nc3ccc(S(N)(=O)=O)cc3)ncc21,AC50,[1],14.8 µM (active)
same,AC50,[2],3.72 µM (active)
COc1cc(C)[nH]c(=O)c1CN1CCc2c(Cl)cc([C@H](OC)C3COC3)c(Cl)c2C1=O,outcome,[1],inactive
same,outcome,[3],inactive
same,outcome,[7],inactive
same,outcome,[4],inactive
C[C@@H]1CN(CC(=O)N2CC(C)(C)c3ncc(Cc4ccc(F)cc4)cc32)[C@@H](CN2CCOC[C@H]2C)CN1,outcome,[1],inactive
same,outcome,[3],inactive
same,outcome,[7],inactive
same,outcome,[4],inactive
CC#Cc1cncc(-c2ccc3c(c2)[C@@]2(N=C(C)C(N)=N2)C2(CCC(OC)CC2)C3)c1 (some centres undefined),outcome,[1],inactive
same,outcome,[3],inactive
same,outcome,[4],inactive
O=C(Nc1cccc(C(F)(F)F)c1)Nc1cc(S(=O)(=O)NC2CC2)ccc1-c1ccsc1,outcome,[1],inactive
same,outcome,[3],inactive
same,outcome,[7],inactive
same,outcome,[4],inactive
same,fold change,[5]; [23],0.892 (inactive)
same,fold change,[5]; [24],0.311
same,cell count,[5]; [25],6420
same,cell count,[5]; [26],7200
same,z-score,[6]; [27],-0.374 (inactive)
same,z-score,[6]; [28],-0.851
Cc1cc2c(F)c(Oc3ncnn4cc(OCC(C)OC(=O)C(C)N)c(C)c34)ccc2[nH]1 (centres undefined),AC50,[1],16.6 µM (active)
same,AC50,[3],16.6 µM (active)
same,fold change,[5]; [23],1.09 (inactive)
same,fold change,[5]; [24],0.564
same,cell count,[5]; [25],4840
same,cell count,[5]; [26],4460
same,z-score,[6]; [27],0.128 (inactive)
same,z-score,[6]; [28],1.06
Cc1c(F)cc(C(=O)NC2CC2)cc1-c1ccc(C(=O)NCC(C)(C)C)cn1,outcome,[1],inactive
same,outcome,[3],inactive
same,outcome,[7],inactive
same,outcome,[4],inactive
same,fold change,[5]; [23],0.832 (inactive)
same,fold change,[5]; [24],0.447
same,cell count,[5]; [25],7400
same,cell count,[5]; [26],8890
same,z-score,[6]; [27],-0.46 (inactive)
same,z-score,[6]; [28],0.488
NC(=O)c1nc(F)c[nH]c1=O,outcome,[1],inactive
same,outcome,[3],inactive
same,outcome,[7],inactive
same,outcome,[4],inactive
same,inhibition,"[8]; at 0.5 µM, stronger effect = higher value",-5.96% (inactive)
same,inhibition,"[8]; measured here: combination with BGB IC20, at 0.005 µM",-6.89%
same,inhibition,"[8]; measured here: combination with BGB IC40, at 0.005 µM",86.3%
same,inhibition,[8]; [29],2.5%
same,inhibition,"[8]; measured here: combination with cisplatin, at 0.5 µM, stronger effect = higher value",-12.3%
same,inhibition,"[8]; measured here: combination with cisplatin, at 5 µM, stronger effect = higher value",-15%
same,inhibition,"[9]; BGB combo, at 5 µM",-13.7%
same,inhibition,[9]; at 0.5 µM,0.69% (inactive)
same,inhibition,"[9]; cisplatin combo, at 5 µM",-13.9%
same,inhibition,[9]; [30],-3.64%
same,inhibition,[9]; [31],-5.09%
same,inhibition,"[9]; single agent, at 5 µM",9.18%
same,inhibition,"[10]; BGB IC20 combo, at 0.005 µM",-3.29%
same,inhibition,"[10]; BGB IC40 combo, at 0.005 µM",-2.11%
same,inhibition,"[10]; BGB IC40 combo, at 0.05 µM",0.125%
same,inhibition,[10]; at 0.5 µM,0.29% (inactive)
same,inhibition,"[10]; cisplatin combo, at 0.05 µM",-4.93%
same,inhibition,"[10]; cisplatin combo, at 0.5 µM",4.34%
same,inhibition,"[10]; cisplatin combo, at 5 µM",4.92%
same,inhibition,"[10]; measured here: 5 uM single agent, at 5 µM",-8.47%
same,inhibition,[11]; at 0.5 µM,1.01% (inactive)
same,inhibition,[11]; [29],2.61%
same,inhibition,[11]; [32],-16.3%
same,inhibition,[11]; [33],16.6%
same,inhibition,[12]; at 0.5 µM,1.18% (inactive)
same,inhibition,"[12]; measured here: with BGB IC20, at 0.5 µM",-2.45%
same,inhibition,"[12]; measured here: with BGB IC20, at 5 µM",5.78%
same,inhibition,"[12]; measured here: with cisplatin IC20, at 0.5 µM",-2.57%
same,inhibition,"[12]; measured here: with cisplatin IC20, at 5 µM",4.67%
same,inhibition,"[12]; single agent, at 5 µM",17.5%
same,inhibition,[13]; at 0.5 µM,-7.02% (inactive)
same,inhibition,"[13]; measured here: combination with BGB at IC20, at 0.5 µM",-19%
same,inhibition,"[13]; measured here: combination with cisplatin at IC20, at 0.5 µM",9.34%
same,inhibition,[14]; at 0.5 µM,0.58% (inactive)
same,inhibition,"[14]; measured here: combo with BGB at IC20, at 0.5 µM",5.69%
same,inhibition,"[14]; measured here: combo with cisplatin at IC20, at 0.5 µM",-1.93%
same,inhibition,[15]; at 0.5 µM,4.26% (inactive)
same,inhibition,"[15]; measured here: inhibition with BGB combination, at 0.05 µM",6.54%
same,inhibition,"[15]; measured here: inhibition with cisplatin combination, at 0.05 µM",-1.23%
same,inhibition,[16]; at 0.5 µM,1.33% (inactive)
same,inhibition,[16]; [32],5.37%
same,inhibition,[16]; [33],9.87%
same,inhibition,[17]; at 0.5 µM,-2.87% (inactive)
same,inhibition,"[17]; measured here: BGB combination, at 0.5 µM",-1.29%
same,inhibition,"[17]; measured here: BGB combination, at 5 µM",-9.17%
same,inhibition,"[17]; measured here: cisplatin combination, at 0.5 µM",-10.9%
same,inhibition,"[17]; measured here: cisplatin combination, at 5 µM",-5.06%
same,inhibition,"[18]; BGB combination, concentration series, at 5 µM",-6.18%
same,inhibition,[18]; at 0.5 µM,1.49% (inactive)
same,inhibition,"[18]; cisplatin combination, concentration series, at 5 µM",2.48%
same,inhibition,[19]; at 0.5 µM,-3.48% (inactive)
same,inhibition,"[19]; measured here: combo with BGB IC20, at 0.5 µM",-7.39%
same,inhibition,"[19]; measured here: combo with cisplatin IC20, at 0.5 µM",-5.76%
same,inhibition,[20]; at 0.5 µM,-1.11% (inactive)
same,inhibition,"[20]; cisplatin combination, at 0.5 µM",6.95%
same,inhibition,"[20]; cisplatin combination, at 5 µM",-101%
same,inhibition,"[20]; measured here: BGB IC40 combination 0.05 uM, at 0.05 µM",-16.8%
same,inhibition,"[20]; single agent, at 5 µM",4.66%
same,inhibition,[21]; at 0.5 µM,-6.23% (inactive)
same,inhibition,"[21]; cisplatin combo, at 5 µM",8.94%
same,inhibition,"[21]; measured here: BGB IC40 combination, at 0.05 µM",-10.5%
same,inhibition,[21]; [32],-26.7%
same,inhibition,"[21]; single agent, at 5 µM",14.2%
same,inhibition,[22]; at 0.5 µM,13.8% (inactive)
same,inhibition,[22]; [30],6.76%
same,inhibition,[22]; [31],16%
same,inhibition,"[22]; single agent, at 0.05 µM",-15.2%
same,inhibition,"[22]; single agent, at 5 µM",-29.6%
